From PubChem BioAssay
TLR9-MyD88 block: TLR9-MyD88 interaction inhibition; Q9NR96+Q99836; CHO BLA complementation TLR9-MyD88, CCF4 FRET ratio; inhibition, % at 4.98 µM; 340,000 tested, 0.21% active; AID 504734;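 active means inhibition above the mean over all tested compounds plus 3 SD, cut at about 21% in these data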;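 further: 0% = DMSO only wells and 100% = clavulanate BLA inhibitor control wells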
TLR4 MyD88 comp: blocks binding of human TLR4 to MyD88; O00206+Q99836; HeLa CL3-4 TLR4/MyD88 BLA complementation, FRET ratio; inhibition, % at 8.4 µM; 200,000 tested, 0.18% active; in the data active means inhibition above about 25%;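 further: 0% = vehicle and 100% = reference inhibitor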
Mcl1 Bid PPI: disrupts binding of human Mcl-1 to Bid peptide | Q07820 | TR-FRET Mcl-1/Bid-Dy647 peptide binding, 1536-well | inhibition, % at 21.7 µM | 220,000 tested, 0.97% active;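 active means compounds that cut the binding signal by more than half at the single screening dose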;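 further: His-tagged Mcl-1 with europium anti-His antibody binding Bid BH3 peptide; 0% = Mcl-1 plus peptide wells and 100% = peptide-only wells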
Mcl1 Noxa PPI: disrupts binding of human Mcl-1 to Noxa peptide; inhibition, % at 21.7 µM; 220,000 tested, 1.5% active; Q07820; TR-FRET Mcl-1/Noxa peptide binding, 2 h;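 active means compounds that cut the protein-peptide binding signal by more than 50% relative to plate controls in a single-dose test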;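 further: His-tagged Mcl-1 with rhodamine Noxa BH3 peptide and terbium anti-His antibody; 0% = Mcl-1 plus Noxa peptide wells and 100% = peptide-only wells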
NOD2-RIPK2 inh: NOD2-RIPK2 protein interaction inhibition; CHO BLA complementation NOD2-RIPK2, CCF4 ratio; inhibition, % at 4.98 µM; O43353; 360,000 tested, 0.38% active; in the data active means inhibition above about 21%;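 further: 0% = vehicle only and 100% = reference blocker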
Mcl-1 Bim block: inhibitors of Bim-Mcl-1 interaction, human | Bead-based flow cytometry, Bim peptide-Mcl-1 binding | Q07820 | 190,000 tested, 0.1% active | AID 1009 | inhibition, % at 10 µM; in the data active means inhibition above about 40%;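 further: 0% = no compound tracer wells and 100% = peptide blocker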
The depositor's hits bear a star; . = no result shown. An excerpt weighted towards active compounds, which were near 1.8% of everything screened.

SMILES	TLR9-MyD88 block	TLR4 MyD88 comp	Mcl1 Bid PPI	Mcl1 Noxa PPI	NOD2-RIPK2 inh	Mcl-1 Bim block
O=c1oc(-c2ccccc2)cc2ccccc12	.	.	.	.	-12	.
CS(=O)(=O)c1ccc(NS(=O)(=O)c2ccc(Cl)c(C(=O)NCc3ccco3)c2)cc1	-10	.	.	.	3	.
CC(C)=CCC/C(C)=C/CNC(=O)C[C@H]1C[C@H](C(=O)N2CCCCC2)[C@@]2(C)c3[nH]c4cc(CCC(=O)N(C)C)ccc4c3CCN2C1=O	2	.	.	.	10	.
COC(=O)[C@H](CC(C)C)NC(=O)Cn1cnc2c(NCc3ccccc3)ncnc21	-3	.	.	.	-4	.
Clc1cncc(Cl)c1NNc1c2ccccc2nc2ccccc12	-11	-5	-9	58*	-8	-6
Cc1cc(C)cc(NC(=O)Nc2ccccc2N2CCCCC2)c1	-3	.	-13	3	2	.
CCOc1ccc(CN2CCNC(=O)C2CC(=O)NCc2csc(C(C)C)n2)cc1 (stereo not drawn)	-4	.	.	.	4	.
O=C(Nc1ccccc1)c1ccc2nc(-c3ccco3)c(-c3ccco3)nc2c1	7	2	32	101*	0	13
OC(COCc1ccccc1)CN1CCN(Cc2ccc3c(c2)OCO3)CC1 (stereo not drawn)	-3	-1	9	55*	-14	-1
O=C1NC(=O)/C(=C\c2ccc(O)cc2O)S1	3	2	-41	95*	6	2
O=C(NCc1ccccc1)c1ccc2nc(-c3ccco3)c(-c3ccco3)nc2c1	1	-4	12	102*	8	4
COc1ccc2c(c1)[n+](=O)c(C(C)=O)c(C)n2[O-]	2	0	-32	23	1	-1
Cc1ccc(C)n1-c1cccc(C(=O)O)c1	.	.	88*	99*	.	13
Cc1ccc(-n2c(O)c(/C=N/Nc3ccc(S(=O)(=O)N4CCOCC4)cc3[N+](=O)[O-])c3ccccc3c2=O)c(C)c1	1	15	-7	78*	4	4
Cc1ccc(S(=O)(=O)NCCC(=O)NCC(c2ccco2)N2CCCCC2)cc1C (stereo not drawn)	6	.	.	.	-15	.
Cc1c(NC(=O)c2ccc(S(=O)(=O)N(C)c3ccccc3)cc2)c(=O)n(-c2ccccc2)n1C	-11	-2	-15	-2	7	0
CCc1nc2oc3cc(OC)ccc3c(=O)c2c(=O)n1Cc1ccco1	14	6	8	29	-4	1
CC(=Cc1ccccc1)C=C1SC(=S)N(CCCC(=O)Nc2ccc(C(=O)O)c(O)c2)C1=O	.	.	.	.	5	.
Cc1nc2c3ccccc3nc(NNC(=O)CCC(=O)NCCN3CCN(c4ccccc4)CC3)n2n1	4	.	.	.	-15	.
CCOC(=O)CC(=O)Nc1ccn[nH]1	5	.	-1	55*	-16	.
CCCOc1ccc(N)cc1N	4	0	1	76*	2	4
O=C(Nc1cccc(N2CCCC2)c1)c1cccs1	-6	6	-67	51*	-5	0
O=C(NC(=S)Nc1ccc(NC(=O)c2ccccc2)cc1)c1ccc(F)cc1	6	.	.	.	-3	.
Cc1nnc(SCC(=O)NC(=O)NCc2ccco2)n1Cc1ccccc1	1	13	2	53*	8	-3
CN1CCN(c2ccc(Cl)cc2NC(=O)c2ccc(S(=O)(=O)N(C)C)cc2)CC1	-3	0	8	55*	5	0
SMILES	TLR9-MyD88 block	TLR4 MyD88 comp	Mcl1 Bid PPI	Mcl1 Noxa PPI	NOD2-RIPK2 inh	Mcl-1 Bim block
CC(=O)N=Cc1c(C)c(C#N)c(=O)n(C)c1O	9	-13	-49	28	-9	-1
Cc1cccc(NC(=O)c2cccs2)n1	-2	-14	-5	78*	-1	5
O=C(c1ccc(F)cc1)N1CCN(Cc2ccccc2Br)CC1	1	8	60*	1	-3	-9
COCCNC(=O)C1(C)CCCN(Cc2cn(C)c3ccccc23)C1 (stereo not drawn)	.	.	.	.	-8	.
Cc1c2cnn(CC(=O)Nc3c(F)c(F)cc(F)c3F)c(=O)c2c(C)n1Cc1ccc(F)cc1	.	-15	-16	62*	.	-2
O=C(NS(=O)(=O)Nc1ccc(Cl)cc1)c1c[nH]c2ccccc12	-8	.	.	.	1	.
Cc1nc2ccc(NC(=O)c3cc([N+](=O)[O-])cc([N+](=O)[O-])c3Cl)cc2s1	-9	3	22	96*	4	-13
COc1cccc(C(=O)N2CCN(Cc3ccccc3C(F)(F)F)CC2)c1	-1	-7	62*	30	-2	-1
Cc1cccc(-c2n[nH]c(=S)n2/N=C/c2ccc(C)s2)c1	-11	0	-33	69*	-4	4
NC1CCN(c2c(F)cc3c(=O)c(C(=O)O)cn(C4CC4)c3c2Cl)C1 (stereo not drawn)	-3	.	63*	-37	0	.
Cc1onc(C(=O)Nc2ccc(OC(F)(F)F)cc2)c1[N+](=O)[O-]	3	.	.	.	-4	.
O=C(Nc1ccc2c(c1)nc1n2CCN(C2CCCCC2)C1)c1ccco1	-1	.	-55	84*	-15	.
O=C(O)CCc1ccc(-c2ccccc2)n1Cc1ccco1	-7	-8	-75	17	-3	-4
Cc1nc(NCCC(C)C)c2nnn(Cc3ccccc3)c2n1	-1	.	.	.	-3	.
COc1ccccc1NC(=O)Nc1nn(C)c2cccc(N(C)C)c12	9	.	-87	34	-6	.
COC(=O)N/N=C/c1cc(Br)ccc1O	-4	-13	-57	8	3	-3
O=C(NC1CCN(S(=O)(=O)c2ccccc2)CC1)c1ccccc1	-3	.	.	.	-4	.
Cc1ccc(-c2nc3ccc(Cl)cc3c(=O)n2O)cc1	-8	.	.	.	3	.
Cn1c2c(c3cc([N+](=O)[O-])ccc31)CCCC2	-1	.	.	.	-19	.
COc1cc(C2C(C#N)=C(C)NC(C)=C2C#N)cc(OC)c1OC	-3	0	-8	11	-5	0
O=C(CSc1nccn1Cc1ccccc1)NC1CCCC1	0	.	.	.	-5	.
CN(CCc1ccccn1)C(=O)CCC1CCCN(C(=O)NC2CCCCC2)C1 (stereo not drawn)	-2	-1	-32	-1	6	57*
C=C(C)C(=O)Nc1cccc(C2=NOC3(C2)C[C@H](C(N)=O)N(C(=O)COc2ccc(Cl)cc2)C3)c1 (stereo partly drawn)	13	.	-129	69*	2	.
O=[N+]([O-])c1cc(S(=O)(=O)Nc2ccc(Cl)cc2)ccc1N/N=C/c1ccncc1	7	2	26	52*	4	-2
